From PubChem BioAssay (Tox21) come the findings set out here.

The nature of assay [1]: qHTS assay to identify small molecule antagonists of the glucocorticoid receptor (GR) signaling pathway - cell viability counter screen (AID 720693). Note: nearly all actives have a fitted effect of over 55% in size.
The nature of assay [2]: qHTS assay for identifying genotoxic compounds that show differential cytotoxicity against isogenic chicken DT40 cell lines with known DNA damage response pathways - wild type cell line (AID 743012). Note: nearly all actives have a fitted effect of over 60% in size. Note: potency is the fitted concentration of half-maximal effect. A digest of the protocol: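 CellTiter-Glo luminescence readout of viability in wild type DT40 cells after 40 h compound exposure at 37 C/5% CO2; 300 cells/well; reagent incubated 30 min at room temperature before reading.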
Background: qHTS replaces the single test concentration by a dilution series.

Assay [3] can be described thus: qHTS assay for identifying genotoxic compounds that show differential cytotoxicity against isogenic chicken DT40 cell lines with known DNA damage response pathways - Rev3 mutant cell line (AID 743014). Note: nearly all actives have a fitted effect of over 55% in size. Note: potency is the fitted concentration of half-maximal effect.
Assay [4] can be described thus: qHTS assay for identifying genotoxic compounds that show differential cytotoxicity against isogenic chicken DT40 cell lines with known DNA damage response pathways - Rad54/Ku70 mutant cell line (AID 743015). Note: nearly all actives have a fitted effect of over 60% in size. Note: potency is the fitted concentration of half-maximal effect.
Assay [5] can be described thus: qHTS assay to identify small molecule antagonists of the androgen receptor (AR) signaling pathway - cell viability counter screen (AID 743033; note: nearly all actives have a fitted effect of over 45% in size).
Assay [6] in a line: qHTS assay to identify small molecule antagonists of the androgen receptor (AR) signaling pathway using the MDA cell line - cell viability counter screen (AID 743041; note: nearly all actives have a fitted effect of over 45% in size). A digest of the protocol:
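Viability read by CellTiter-Fluor fluorescence in the same wells as the antagonist screen, added after 15.5 h of a 16 h, 37C exposure. Human breast carcinoma MDA-kb2 AR-luc cells, compounds co-dosed with agonist R1881.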

Assay [7] concerns the target Androgen receptor (Homo sapiens) (UniProt P10275). The experiment in a line: qHTS assay to identify small molecule antagonists of the androgen receptor (AR) signaling pathway (AID 743035; active = well fitted inhibition curve with a large enough effect in the signal ratio in the repeat runs, not every such curve was filed as active; the % refers to the signal ratio). A digest of the protocol:
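AR-bla HEK293 reporter cells; 4 h settle at 37C/5% CO2; compound + R1881 agonist, 16 h at 37C; LiveBLAzer B/G FRET substrate 2 h RT; fluorescence intensity read. qHTS format.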

Assay [8] shares this target. Kind of assay: qHTS assay to identify small molecule agonists of the androgen receptor (AR) signaling pathway (AID 743036; active = well fitted activation curve with a large enough effect in the signal ratio in the repeat runs, with a control signal flat, not every such curve was filed as active; the % refers to the signal ratio). The essentials:
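Screening used 2,000 AR-bla HEK293 cells per well, treated 16 h at 37C with test compounds in DMSO alongside positive and DMSO-only controls; beta-lactamase activity was then read by LiveBLAzer B/G FRET fluorescence after 2 h at room temperature.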

For assay [9] the target is unchanged. Kind of assay: qHTS assay to identify small molecule agonists of the androgen receptor (AR) signaling pathway using the MDA cell line (AID 743040; note: nearly all actives have a fitted effect of over 20% in size). A digest of the protocol: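 Luciferase agonist assay: 16 h compound exposure at 37C without CO2 in MDA-kb2 AR-luc cells, whose MMTV promoter responds to both AR and GR. Luminescence measured after 30 min room-temperature incubation with ONE-Glo.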

Assay [10] is described as follows: qHTS assay to identify small molecule antagonists of the thyroid receptor (TR) signaling pathway - cell viability counter screen (AID 743064). Note: nearly all actives have a fitted effect of over 50% in size. A digest of the protocol:
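Viability of T3-stimulated (1 nM final) GH3.TRE-Luc cells is measured by CellTiter-Fluor fluorescence after 23.5 h compound exposure at 37 °C plus 30 min reagent incubation.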

SMILES strings stand for the structures. A number with no mark means an inactive call. Results filed as inconclusive are left out. Active and inactive are the calls of the source. Unless noted, calls come from the whole dose curve; as a rule, active = well fitted curve in the direction sought with a large enough effect in the repeat runs; inconclusive = weak or mixed curves; inactive = no such curve, though single readings can be large; an effect the other way counts as inactive or inconclusive.
% is set by controls: 0 for no effect and ±100 for the full control effect.

Chain of Androgen receptor (Homo sapiens) (P10275 whole entry, looked up): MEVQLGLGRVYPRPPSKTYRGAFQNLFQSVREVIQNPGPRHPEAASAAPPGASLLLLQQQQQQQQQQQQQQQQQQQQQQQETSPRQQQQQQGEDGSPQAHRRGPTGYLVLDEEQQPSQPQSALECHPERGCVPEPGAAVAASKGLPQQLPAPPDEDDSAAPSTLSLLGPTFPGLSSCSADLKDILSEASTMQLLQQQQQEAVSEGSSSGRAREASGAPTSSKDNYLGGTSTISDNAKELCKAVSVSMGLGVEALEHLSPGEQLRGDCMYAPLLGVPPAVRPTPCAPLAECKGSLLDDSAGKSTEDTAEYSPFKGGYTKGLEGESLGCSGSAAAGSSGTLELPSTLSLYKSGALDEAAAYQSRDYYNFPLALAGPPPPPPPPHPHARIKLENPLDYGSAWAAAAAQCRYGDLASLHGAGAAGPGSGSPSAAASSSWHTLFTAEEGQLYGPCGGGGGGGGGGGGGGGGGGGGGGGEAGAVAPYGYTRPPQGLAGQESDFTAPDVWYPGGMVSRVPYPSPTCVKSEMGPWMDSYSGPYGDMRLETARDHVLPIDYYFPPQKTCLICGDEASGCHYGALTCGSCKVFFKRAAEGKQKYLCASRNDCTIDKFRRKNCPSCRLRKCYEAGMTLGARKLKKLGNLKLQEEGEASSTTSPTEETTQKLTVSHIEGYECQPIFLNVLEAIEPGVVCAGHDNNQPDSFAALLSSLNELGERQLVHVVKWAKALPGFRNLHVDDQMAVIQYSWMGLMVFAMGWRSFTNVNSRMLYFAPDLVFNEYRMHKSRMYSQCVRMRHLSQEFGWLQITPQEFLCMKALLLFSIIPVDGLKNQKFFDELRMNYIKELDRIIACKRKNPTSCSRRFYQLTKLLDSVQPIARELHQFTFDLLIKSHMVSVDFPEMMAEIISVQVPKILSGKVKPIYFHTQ

For `Cc1ccccc1OCC(=O)O`, the call in [1], in assay [5] and in assay [6] was inactive. For the same compound, the Potency entry in assay [2], in assay [3] and in assay [4] was “inactive” throughout.
Turning to `Cc1ccc2cccnc2c1`, the outcome in assay [1], in assay [5], in assay [7], in assay [8], in [9] and in [6] was inactive. The Potency result in assay [2], in [3], in [4] and in assay [10] was “inactive” in each case.
For `CCCCCCCCOCCC#N`, the result in assay [1], in assay [5] and in assay [6] was inactive. In addition, the Potency result in assay [2], in [3] and in assay [4] was “inactive” in each case.
Turning to `COCc1nnc(-c2ccc[n+]([O-])c2)n1-c1c(Cl)c(Cl)cc2[nH]c(=O)c(=O)[nH]c12`, the result in assay [1], in assay [5], in assay [8], in assay [9] and in assay [6] was inactive. The Potency result in assay [2], in assay [3], in assay [4] and in assay [10] was “inactive” each time.
Turning to `O=C1c2ccccc2C(=O)N1CO`, the compound was called inactive in assay [1], in assay [5], in assay [7], in [8], in [9] and in [6]. Further, the Potency entry in assay [2], in assay [3], in assay [4] and in assay [10] was “inactive” in each case.
For `CC(C)CC(O)Cc1ccccc1` (configuration not stated), the outcome in [1], in assay [5], in [7], in [8], in [9] and in [6] was inactive. Further, the Potency result in [2], in assay [3], in assay [4] and in [10] was “inactive” throughout.
Take `CCCCCCCCCCCCCC(=O)OCC`: the compound was classed as inactive in [1], in [5] and in [6]. The Potency entry in [2], in [3], in assay [4] and in [10] was “inactive” each time.
Turning to `CNC(C)=O`, the result in assay [1], in assay [5] and in assay [6] was inactive. For the same compound, the Potency entry in assay [2], in assay [3], in assay [4] and in assay [10] was “inactive” each time.
With `CCCCCCCCCCCCCCCC(=O)OC`, the compound was called inactive in [1], in assay [5] and in assay [6]. Also, the Potency result in assay [2], in assay [3], in assay [4] and in assay [10] was “inactive” in each case.
Regarding `CC(C)C(C)C`, the call in assay [1], in assay [5] and in assay [6] was inactive. Moreover, the Potency entry in assay [2], in [3], in assay [4] and in assay [10] was “inactive” each time.
Consider `Cc1ccc(Br)cc1`, for which the result in assay [1], in assay [5] and in [6] was inactive. Further, the Potency result in assay [2], in assay [3], in [4] and in assay [10] was “inactive” in each case.
For the compound `C/C=C(\C)C=O`, the call in [1], in assay [5] and in [6] was inactive. The Potency result in [2], in assay [3], in [4] and in [10] was “inactive” each time.
In the case of `O=c1c(O)c(O)c1=O`, the call in [1], in assay [5] and in assay [6] was inactive. The Potency result in [2], in assay [3], in [4] and in assay [10] was “inactive” each time.
Consider `CC(C)(C)c1ccc(N)cc1`, for which the compound was called inactive in assay [1], in assay [5] and in [6]. The Potency entry in [2], in assay [3], in [4] and in [10] was “inactive” in each case.
Turning to `CC(C)(C)OC=O`, the result in [1], in [5] and in [6] was inactive. Besides, the Potency entry in assay [2], in assay [3], in [4] and in assay [10] was “inactive” in each case.
For `CCCCCCCOC(C)=O`, the compound was classed as inactive in assay [1], in assay [5] and in assay [6]. For the same compound, the Potency result in assay [2], in [3], in assay [4] and in assay [10] was “inactive” in each case.
As to `CCCC(C)C(O)CC` (configuration not stated), the call in assay [1], in assay [5] and in assay [6] was inactive. The Potency result in [2], in assay [3], in assay [4] and in assay [10] was “inactive” in each case.
As to `O=S(=O)(O)c1ccc(Cl)cc1`, the result in assay [1], in assay [5] and in [6] was inactive. Moreover, the Potency result in assay [2], in assay [3], in assay [4] and in assay [10] was “inactive” throughout.
As for `O=C(O)/C=C(\CC(=O)O)C(=O)O`, the compound was classed as inactive in assay [1], in [5] and in assay [6]. The Potency result in assay [2], in [3], in assay [4] and in assay [10] was “inactive” in each case.
Regarding `CC/C=C\CCCCCCCCCCOC(C)=O`, the compound was classed as inactive in [1], in assay [5] and in assay [6]. Further, the Potency result in [2], in [3], in [4] and in assay [10] was “inactive” throughout.
For the compound `CCCOc1ccc(C(=O)OCCN(CC)CC)cc1N`, the result in [1], in assay [5] and in [6] was inactive. In addition, the Potency is 9.44 µM (active) in assay [2], 6.68 µM (active) in assay [3] and 13.3 µM (active) in assay [4]. In addition, in assay [10], the Potency result was “inactive”.
As for `c1cc2ccc3ccc4ccc5cccc6c(c1)c2c3c4c56`, the viability change, negative = cytotoxic in assay [1] was -5.31% [at 3.15 µM]; in assay [6], 14.1% [at 3.79 µM]. Moreover, the activity change, negative = cytotoxicity was -1.12% [at 3.82 µM] in [2], 5.01% [at 3.83 µM] in assay [4] and 1.8% [at 3.15 µM] in [5]. Further, the activity, negative = cytotoxicity in [3] is 5.02% [at 3.82 µM]. In addition, the activity change, negative = cytotoxic in assay [10] was 20.6% [at 3.79 µM].
As to `OCCC(F)(F)C(F)(F)C(F)(F)C(F)(F)C(F)(F)C(F)(F)F`, the outcome in assay [1], in [5] and in assay [6] was inactive. In addition, the Potency result in assay [2], in assay [3], in assay [4] and in [10] was “inactive” in each case.
On to `C/C=C/C(=O)CCCC`, for which the result in assay [1], in assay [5] and in [6] was inactive. Also, the Potency entry in [2], in [3], in assay [4] and in assay [10] was “inactive” each time.
In the case of `CC/C=C/CCCCCCCCCCOC(C)=O`, the result in assay [1], in assay [5] and in assay [6] was inactive. For the same compound, the Potency result in assay [2], in assay [4] and in assay [10] was “inactive” throughout. For the same compound, the Potency in [3] was 43.3 µM (active).
For the compound `Cc1ccc(NC(N)=O)cc1`, the call in assay [1], in assay [5] and in [6] was inactive. Besides, the Potency result in [2], in assay [3], in assay [4] and in assay [10] was “inactive” in each case.
On to `COC(=O)c1ccccc1Cl`, for which the call in [1], in assay [5] and in assay [6] was inactive. Moreover, the Potency result in assay [2], in [3], in assay [4] and in [10] was “inactive” each time.
For the compound `CC(C)(Sc1cc(C(C)(C)C)c(O)c(C(C)(C)C)c1)Sc1cc(C(C)(C)C)c(O)c(C(C)(C)C)c1`, the compound was classed as inactive in [1], in assay [5] and in assay [6]. The Potency result in [2], in [3], in assay [4] and in assay [10] was “inactive” in each case.
Consider `O=P(O)(O)C(O)(Cc1cccnc1)P(=O)(O)O`, for which the compound was called inactive in assay [1], in assay [5] and in assay [6]. Further, the Potency result in [2], in assay [3], in assay [4] and in [10] was “inactive” throughout.
